Source: the supplement of paper PMC10849652
About 8,800 targets were measured; listed, in parts, are those with a hit and a random draw of the rest. About 0.5% of all pairs of compound and target were hits.

Tests used:
Test in all cases: log2 fold change, soluble protein after heating vs DMSO (PISA); higher = thermal stabilisation; K562 lysate, 10 uM; active = over 0.2 and 3.5 SD of the protein, either way, in both replicates (recomputed)
[1] = compound: NCC(=O)Nc1ccc(-n2nc(C(F)(F)F)cc2-c2ccc3c(ccc4ccccc43)c2)cc1
How it was run: (§1)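 A 30 min treatment with 10 μM compound was applied to crude K562 extract at 1 mg/mL protein in PBS pH 7.4 with 1 mM MgCl2. Heating for 3 min spanned 48°C-58°C, after which aliquots were pooled, adjusted to 0.5% NP-40 at 4°C and spun at 21,000xg for 90 min. TMTpro 16plex LC-MS/MS of the supernatant, with channel sums equalised, gave values recorded as log-two fold change in thermal stability against solvent controls, from duplicates.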

vorinostat = compound: O=C(CCCCCCC(=O)Nc1ccccc1)NO [vorinostat]
How it was run: as §1

silmitasertib = compound: O=C(O)c1ccc2c(c1)nc(Nc1cccc(Cl)c1)c1ccncc12 [silmitasertib]
How it was run: as §1

[2] = compound: O=C1NC(=O)C(c2cnc3ccccn23)=C1c1cn2c3c(cc(F)cc13)CN(C(=O)N1CCCCC1)CC2
How it was run: as §1

entospletinib = compound: c1cn2cc(-c3ccc4cn[nH]c4c3)nc(Nc3ccc(N4CCOCC4)cc3)c2n1 [entospletinib]
How it was run: as §1

Measured: log2 fold change

EMP3 (UniProt P54852)
Sequence of UniProt P54852 (P54852 whole entry, looked up): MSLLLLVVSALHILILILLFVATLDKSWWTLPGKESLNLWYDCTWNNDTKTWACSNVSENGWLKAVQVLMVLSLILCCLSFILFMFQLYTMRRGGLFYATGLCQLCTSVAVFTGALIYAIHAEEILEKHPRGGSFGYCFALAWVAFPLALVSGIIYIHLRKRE
inactive: [1] 0.013 | vorinostat -0.022 | silmitasertib -0.05 | [2] -0.014 | entospletinib 0.144

FAM111A (UniProt Q96PZ2)
inactive: [1] 0.036 | vorinostat -0.364 | silmitasertib 0.1 | [2] 0.048 | entospletinib 0.044

EPB41 (UniProt P11171)
Sequence of UniProt P11171 (P11171 whole entry, looked up): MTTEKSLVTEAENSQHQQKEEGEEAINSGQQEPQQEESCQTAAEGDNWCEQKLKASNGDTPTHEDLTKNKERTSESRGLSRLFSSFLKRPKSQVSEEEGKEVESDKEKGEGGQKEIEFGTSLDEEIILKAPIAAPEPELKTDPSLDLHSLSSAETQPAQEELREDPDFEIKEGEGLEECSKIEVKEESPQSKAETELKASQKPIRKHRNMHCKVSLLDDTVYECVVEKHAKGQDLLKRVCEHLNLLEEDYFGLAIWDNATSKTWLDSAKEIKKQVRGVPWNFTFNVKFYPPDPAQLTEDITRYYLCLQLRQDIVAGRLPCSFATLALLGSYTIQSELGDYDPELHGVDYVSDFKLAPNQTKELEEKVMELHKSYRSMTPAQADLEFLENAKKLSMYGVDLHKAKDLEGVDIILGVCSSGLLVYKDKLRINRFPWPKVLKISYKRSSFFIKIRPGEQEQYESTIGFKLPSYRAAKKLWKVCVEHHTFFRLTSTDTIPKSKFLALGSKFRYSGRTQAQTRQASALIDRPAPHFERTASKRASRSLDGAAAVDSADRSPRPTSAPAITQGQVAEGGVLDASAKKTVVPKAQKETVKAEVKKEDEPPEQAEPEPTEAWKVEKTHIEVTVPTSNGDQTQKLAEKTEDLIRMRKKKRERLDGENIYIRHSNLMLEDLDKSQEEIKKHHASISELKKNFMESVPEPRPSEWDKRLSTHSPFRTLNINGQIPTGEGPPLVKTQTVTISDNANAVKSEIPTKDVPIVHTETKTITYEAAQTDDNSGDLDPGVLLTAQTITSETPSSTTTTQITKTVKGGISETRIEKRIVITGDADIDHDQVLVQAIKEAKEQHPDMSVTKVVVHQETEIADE
inactive: [1] -0.046 | vorinostat 0.035 | silmitasertib 0.007 | [2] -0.034 | entospletinib 0

ENGASE (UniProt Q8NFI3)
inactive: [1] -0.01 | silmitasertib 0.05 | [2] -0.013 | entospletinib -0.004
active: vorinostat -0.337

FAM83D (UniProt Q9H4H8)
Sequence of UniProt Q9H4H8 (Q9H4H8 whole entry, looked up): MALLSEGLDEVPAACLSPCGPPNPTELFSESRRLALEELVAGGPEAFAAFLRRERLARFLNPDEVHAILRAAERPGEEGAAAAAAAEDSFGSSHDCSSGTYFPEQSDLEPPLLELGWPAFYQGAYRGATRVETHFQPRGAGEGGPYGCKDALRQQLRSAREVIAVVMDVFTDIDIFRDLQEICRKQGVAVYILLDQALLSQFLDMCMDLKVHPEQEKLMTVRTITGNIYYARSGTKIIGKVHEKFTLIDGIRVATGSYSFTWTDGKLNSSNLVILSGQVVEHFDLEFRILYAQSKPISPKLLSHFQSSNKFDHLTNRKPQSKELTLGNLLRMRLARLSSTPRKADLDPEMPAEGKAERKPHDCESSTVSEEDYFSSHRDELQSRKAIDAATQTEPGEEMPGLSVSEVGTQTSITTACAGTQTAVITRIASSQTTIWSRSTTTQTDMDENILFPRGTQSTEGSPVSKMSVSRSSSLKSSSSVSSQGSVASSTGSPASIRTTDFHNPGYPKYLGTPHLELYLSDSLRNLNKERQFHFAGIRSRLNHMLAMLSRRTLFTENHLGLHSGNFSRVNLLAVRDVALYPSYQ
active: vorinostat -0.243
inactive: [1] 0 | silmitasertib 0.031 | [2] -0.004 | entospletinib 0.021

GALK1 isoform 2 (UniProt P51570)
inactive: [1] -0.017 | silmitasertib 0.063 | [2] 0.023 | entospletinib -0.088
active: vorinostat -0.338

EXOC2 (UniProt Q96KP1)
Sequence of UniProt Q96KP1 (Q96KP1 whole entry, looked up): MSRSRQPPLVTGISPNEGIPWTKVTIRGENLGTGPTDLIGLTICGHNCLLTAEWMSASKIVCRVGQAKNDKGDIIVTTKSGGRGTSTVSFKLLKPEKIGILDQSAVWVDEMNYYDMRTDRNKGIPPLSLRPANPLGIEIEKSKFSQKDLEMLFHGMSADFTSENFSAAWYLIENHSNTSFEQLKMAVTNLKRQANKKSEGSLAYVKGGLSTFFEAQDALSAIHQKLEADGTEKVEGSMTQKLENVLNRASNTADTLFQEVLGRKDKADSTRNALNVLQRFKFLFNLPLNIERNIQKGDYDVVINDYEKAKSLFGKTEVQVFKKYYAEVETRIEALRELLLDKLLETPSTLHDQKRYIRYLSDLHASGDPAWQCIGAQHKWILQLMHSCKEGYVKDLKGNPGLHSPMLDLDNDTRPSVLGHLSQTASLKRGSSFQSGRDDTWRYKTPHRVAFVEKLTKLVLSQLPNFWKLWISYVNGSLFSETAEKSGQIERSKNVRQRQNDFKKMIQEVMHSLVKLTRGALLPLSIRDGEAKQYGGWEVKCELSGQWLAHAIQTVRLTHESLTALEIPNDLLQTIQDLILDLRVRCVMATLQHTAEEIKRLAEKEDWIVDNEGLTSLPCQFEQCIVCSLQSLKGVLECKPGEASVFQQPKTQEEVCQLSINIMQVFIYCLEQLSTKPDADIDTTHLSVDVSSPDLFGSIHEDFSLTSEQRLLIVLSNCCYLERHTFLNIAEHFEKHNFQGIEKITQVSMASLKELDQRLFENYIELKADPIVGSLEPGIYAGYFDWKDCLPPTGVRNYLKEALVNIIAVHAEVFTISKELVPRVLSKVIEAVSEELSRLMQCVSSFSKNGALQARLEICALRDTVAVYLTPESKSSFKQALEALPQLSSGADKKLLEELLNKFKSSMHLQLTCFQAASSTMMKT
active: vorinostat -0.361
inactive: [1] -0.012 | silmitasertib 0.031 | [2] 0.022 | entospletinib 0.024

EEF1AKMT4 (UniProt P0DPD7)
inactive: [1] 0.053 | silmitasertib 0.029 | [2] 0.035 | entospletinib 0.012
active: vorinostat -0.312

FIBP (UniProt O43427)
Sequence of UniProt O43427 (O43427 whole entry, looked up): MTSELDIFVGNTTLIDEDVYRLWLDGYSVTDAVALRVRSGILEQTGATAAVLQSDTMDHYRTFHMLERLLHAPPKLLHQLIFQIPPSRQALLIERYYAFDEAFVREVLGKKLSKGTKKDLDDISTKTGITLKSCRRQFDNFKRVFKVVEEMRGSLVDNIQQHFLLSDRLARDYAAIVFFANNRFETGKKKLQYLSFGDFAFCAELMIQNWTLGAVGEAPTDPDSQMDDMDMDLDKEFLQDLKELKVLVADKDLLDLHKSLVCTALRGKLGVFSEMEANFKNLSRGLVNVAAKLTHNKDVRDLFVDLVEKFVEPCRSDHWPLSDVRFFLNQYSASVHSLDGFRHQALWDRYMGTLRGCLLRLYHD
inactive: [1] -0.049 | vorinostat -0.006 | silmitasertib 0.119 | [2] -0.02 | entospletinib -0.049

FAT2 (UniProt Q9NYQ8)
inactive: [1] 0.393 | vorinostat 0.001 | silmitasertib 0.098 | [2] 0.178 | entospletinib 0.162

ERAL1 (UniProt O75616)
inactive: [1] -0.013 | vorinostat -0.103 | silmitasertib 0.044 | [2] -0.044 | entospletinib -0.083

FYB1 isoform 3 (UniProt O15117)
inactive: [1] 0.007 | vorinostat 0.002 | silmitasertib -0.021 | [2] 0 | entospletinib -0.006

FBXO38 (UniProt Q6PIJ6)
inactive: [1] -0.029 | vorinostat -0.393 | silmitasertib 0.34 | [2] -0.159 | entospletinib -0.173

EIF2AK1 (UniProt Q9BQI3)
inactive: [1] -0.089 | vorinostat -0.18 | silmitasertib 0.03 | [2] -0.059 | entospletinib 0.009

EPB41, A0A2R8Y6D0
inactive: [1] 0.082 | vorinostat 0.094 | silmitasertib 0.037 | [2] -0.08 | entospletinib 0.016

DYRK1A isoform 2 (UniProt Q13627)
inactive: vorinostat -0.222 | silmitasertib -0.035 | [2] 0.002

ERG28 (UniProt Q9UKR5)
inactive: entospletinib 0.009

FKBP8 isoform 2 (UniProt Q14318)
active: vorinostat -0.219
inactive: [1] 0.024 | silmitasertib 0.001 | [2] -0.028 | entospletinib 0.018

FNDC3A (UniProt Q9Y2H6)
inactive: vorinostat -0.018 | silmitasertib -0.119 | [2] -0.146

FAT1 (UniProt Q14517)
inactive: vorinostat -0.229 | silmitasertib 0.077 | [2] -0.196 | entospletinib -0.034

FMNL2 isoform 3 (UniProt Q96PY5)
Sequence of UniProt Q96PY5 (Q96PY5 whole entry, looked up): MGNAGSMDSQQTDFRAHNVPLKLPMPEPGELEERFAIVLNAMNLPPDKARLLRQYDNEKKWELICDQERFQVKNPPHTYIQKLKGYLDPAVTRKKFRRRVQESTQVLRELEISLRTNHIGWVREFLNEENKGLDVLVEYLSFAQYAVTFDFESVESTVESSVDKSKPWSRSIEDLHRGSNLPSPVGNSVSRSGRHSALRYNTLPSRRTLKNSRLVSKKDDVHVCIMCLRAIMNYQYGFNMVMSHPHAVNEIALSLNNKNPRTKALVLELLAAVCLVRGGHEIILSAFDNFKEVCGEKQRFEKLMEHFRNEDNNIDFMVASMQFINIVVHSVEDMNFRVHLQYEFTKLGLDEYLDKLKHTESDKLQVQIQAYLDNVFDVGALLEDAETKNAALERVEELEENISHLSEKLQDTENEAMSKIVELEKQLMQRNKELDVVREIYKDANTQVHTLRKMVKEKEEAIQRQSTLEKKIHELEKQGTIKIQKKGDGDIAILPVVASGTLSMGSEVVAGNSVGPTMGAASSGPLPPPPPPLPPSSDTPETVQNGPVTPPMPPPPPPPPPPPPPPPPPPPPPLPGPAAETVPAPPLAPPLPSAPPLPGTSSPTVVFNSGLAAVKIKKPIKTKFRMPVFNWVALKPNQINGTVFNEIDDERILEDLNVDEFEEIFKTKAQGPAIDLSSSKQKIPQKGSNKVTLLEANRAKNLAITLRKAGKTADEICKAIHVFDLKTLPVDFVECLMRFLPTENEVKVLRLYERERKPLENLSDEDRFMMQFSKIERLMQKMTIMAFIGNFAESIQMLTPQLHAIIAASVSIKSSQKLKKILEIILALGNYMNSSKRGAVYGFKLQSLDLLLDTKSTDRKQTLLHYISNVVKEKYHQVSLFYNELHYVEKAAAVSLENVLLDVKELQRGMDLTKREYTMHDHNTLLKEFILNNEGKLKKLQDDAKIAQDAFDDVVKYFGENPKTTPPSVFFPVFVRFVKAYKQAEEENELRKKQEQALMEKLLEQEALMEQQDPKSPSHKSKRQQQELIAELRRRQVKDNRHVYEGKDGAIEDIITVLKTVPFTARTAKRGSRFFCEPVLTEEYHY
active: vorinostat -0.587
inactive: silmitasertib -0.027 | [2] 0.045

GBA2 (UniProt Q9HCG7)
inactive: vorinostat -0.089 | silmitasertib -0.004 | [2] -0.091 | entospletinib -0.102

ENO2 (UniProt P09104)
inactive: [1] -0.021 | vorinostat 0.03 | silmitasertib -0.014 | [2] 0.001 | entospletinib -0.068

EEF1A1, A0A087WVQ9
inactive: [1] -0.025 | silmitasertib -0.002 | [2] -0.022 | entospletinib 0.015
active: vorinostat -0.541

GC isoform 3 (UniProt P02774)
inactive: [1] -0.058 | [2] 0.076 | entospletinib -0.053

FOXJ2 (UniProt Q9P0K8)
Sequence of UniProt Q9P0K8 (Q9P0K8 whole entry, looked up): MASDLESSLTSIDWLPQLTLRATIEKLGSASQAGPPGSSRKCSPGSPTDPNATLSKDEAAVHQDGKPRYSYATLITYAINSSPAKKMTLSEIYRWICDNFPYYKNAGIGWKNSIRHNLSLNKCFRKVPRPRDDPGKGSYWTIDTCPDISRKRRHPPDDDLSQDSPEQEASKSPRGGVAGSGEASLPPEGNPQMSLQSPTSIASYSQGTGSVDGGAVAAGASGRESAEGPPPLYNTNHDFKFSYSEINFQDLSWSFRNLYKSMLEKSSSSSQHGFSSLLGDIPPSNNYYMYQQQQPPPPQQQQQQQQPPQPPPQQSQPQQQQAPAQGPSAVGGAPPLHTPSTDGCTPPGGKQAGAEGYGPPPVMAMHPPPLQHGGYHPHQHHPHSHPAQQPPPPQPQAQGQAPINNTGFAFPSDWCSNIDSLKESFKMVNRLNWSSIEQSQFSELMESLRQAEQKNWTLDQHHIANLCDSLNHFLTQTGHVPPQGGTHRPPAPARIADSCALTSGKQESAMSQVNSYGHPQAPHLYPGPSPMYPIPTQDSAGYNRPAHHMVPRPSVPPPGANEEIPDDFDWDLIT
inactive: vorinostat -0.208 | silmitasertib -0.058 | entospletinib 0.033

ESRRA (UniProt P11474)
Sequence of UniProt P11474 (P11474 whole entry, looked up): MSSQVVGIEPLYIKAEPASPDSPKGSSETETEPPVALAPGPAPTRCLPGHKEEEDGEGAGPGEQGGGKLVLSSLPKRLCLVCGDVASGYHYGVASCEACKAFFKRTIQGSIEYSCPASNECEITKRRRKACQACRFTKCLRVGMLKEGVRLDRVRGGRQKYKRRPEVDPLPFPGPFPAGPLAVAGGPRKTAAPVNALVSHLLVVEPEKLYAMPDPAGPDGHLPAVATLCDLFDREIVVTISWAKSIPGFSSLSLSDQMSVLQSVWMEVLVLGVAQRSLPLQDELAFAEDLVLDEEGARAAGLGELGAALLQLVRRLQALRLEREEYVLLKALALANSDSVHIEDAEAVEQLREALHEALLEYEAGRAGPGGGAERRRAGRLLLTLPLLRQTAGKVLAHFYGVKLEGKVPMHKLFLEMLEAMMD
inactive: [1] -0.094 | silmitasertib 0.063 | [2] 0.026 | entospletinib -0.034
